VDR inhibitor – vitamin D3 receptor (human) inhibition; VDR-SRC2-3 peptide fluorescence polarization, 2 h; P11473; Potency, µM, for the others: max response, negative = inhibition, most hits filed as inhibitors; 400,000 tested, 0.93% active; AID 504847; further: on the % scale 0 is the no-effect control and ±100 the full control effect
Target sequence (P11473 whole entry, looked up): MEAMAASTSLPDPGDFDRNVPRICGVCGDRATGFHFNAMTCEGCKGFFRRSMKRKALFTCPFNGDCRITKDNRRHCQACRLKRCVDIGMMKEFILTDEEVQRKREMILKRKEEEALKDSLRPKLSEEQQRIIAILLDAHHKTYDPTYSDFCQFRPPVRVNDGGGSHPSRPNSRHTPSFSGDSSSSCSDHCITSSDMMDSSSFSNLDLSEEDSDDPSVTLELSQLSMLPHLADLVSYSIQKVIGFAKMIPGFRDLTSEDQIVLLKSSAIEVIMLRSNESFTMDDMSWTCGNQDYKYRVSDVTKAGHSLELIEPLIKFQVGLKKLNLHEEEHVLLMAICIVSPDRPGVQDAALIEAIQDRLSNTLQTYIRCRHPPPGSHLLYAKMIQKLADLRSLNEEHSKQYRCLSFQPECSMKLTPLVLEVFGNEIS
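Inhibition of the VDR/SRC2-3 peptide interaction is quantified by fluorescence polarization. Compounds (23 nl, pintool) incubate with the reagents for 2 hours at ambient room temperature.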
PLK1 PBD inh – inhibitors of human PLK1 polo-box domain binding | Plk1 PBD binding of FITC phosphopeptide, fluorescence polarization | Potency, µM, without a hit: max response, negative = inhibition, usual class: inhibitors | 360,000 tested, 2.8% active; further: series mostly up to about 57 µM; on the % scale 0 is the no-effect control and ±100 the full control effect; nearly all actives have a fitted effect of over 65% in size
mIDH1 inhibitor – human IDH1 R132H inhibition | IDH1-R132H enzyme, NADPH consumption, diaphorase/resazurin fluorescence | O75874 | Potency, µM (highest dose often 76.6 µM), without a hit: at the top dose activity change, negative = inhibition, actives largely listed as inhibitors | 390,000 tested, 0.093% active; further: on the % scale 0 is the no-effect control and ±100 the full control effect; nearly all actives have a fitted effect of over 65% in size
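IDH1-R132H (0.5 ug/mL dispensed) in pH 7.5 Tris buffer was preincubated 30 min with compound, then given a substrate mix of 0.016 mM NADPH and 2 mM alpha-KG for 80 min at room temperature; remaining NADPH was read by diaphorase/resazurin fluorescence.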
TrxR1 substrate – is turned over as a substrate by rat TrxR1 | purified TrxR1 substrate turnover, NADPH consumption readout | AID 588456 | 390,000 tested, 0.01% active | Potency, µM (series often up to 114 µM), without a hit: at the top dose activity change, negative = substrate turnover; further: on the % scale 0 is the no-effect control and ±100 the full control effect; nearly all actives have a fitted effect of over 50% in size
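Rat TrxR1, dispensed at 90 nM, was prereduced with 400 uM NADPH (final) for 5 min at ~22 deg C, then incubated with compound 15 min before 400 uM selenite. A first-read NADPH fluorescence drop versus no-compound background flagged substrates.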
Sfp PPTase inh – Sfp phosphopantetheinyl transferase inhibition; Potency, µM, for inactives: largest response in the series, negative = inhibition, hits mostly inhibitors; Q9F4F7; Biochemical Sfp PPTase activity, qHTS; 310,000 tested, 3.5% active;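 further: the enzyme is Sfp with the accession as filed and its product quenches rhodamine fluorescence; 0% = enzyme reaction without inhibitor and -100% = no enzyme wells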
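After 15 min at room temperature with compound, 15 nM Sfp received 5 uM rhodamine-CoA plus 12.5 uM BHQ-2-ybbR (50 mM Hepes pH 7.6, 10 mM MgCl2). Rate came from the fluorescence difference over 30 min, ex 525/em 598 nm.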
TrxR1 inh – inhibitors of rat thioredoxin reductase 1; 390,000 tested, 1% active; Potency, µM (top dose mostly 114 µM), without a hit: top-dose activity change, negative = inhibition, most hits filed as inhibitors; recombinant rTrxR1, NADPH fluorescence consumption, selenite substrate; further: on the % scale 0 is the no-effect control and ±100 the full control effect; nearly all actives have a fitted effect of over 65% in size
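Rat TrxR1 (90 nM in the dispensed reagent) was pre-reduced with 400 uM NADPH for 5 min at room temperature, then incubated with compound for 15 min. After 400 uM selenite was added, NADPH fluorescence (Ex 340/Em 450 nm) was followed for 8 min.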
VDR confirm – confirmation of human vitamin D receptor inhibitors. 840 tested, 89% active. AID 602199. Potency, µM, hits mostly inhibitors. VDR-coactivator inhibition assay, qHTS confirmation. shares compounds with VDR inhibitor
VDR FP – blocks human VDR-coactivator binding in fluorescein assay | shares compounds with VDR inhibitor | VDR-coactivator binding, fluorescein fluorescence polarization | Potency, µM (highest dose often 57.1 µM), without a hit: at the top dose activity change, negative = inhibition, most hits filed as inhibitors | 840 tested, 48% active
VDR bla reporter – VDR (human) inhibition, cell-based beta-lactamase validation; shares compounds with VDR inhibitor; VDR beta-lactamase reporter cells, FRET ratio; cells co-treated with VDR agonist LG190178; Potency, µM (series often up to 46.1 µM), for the others: at the top dose activity change, negative = inhibition, actives largely listed as inhibitors; 840 tested, 23% active; AID 602202; further: on the % scale 0 is the no-effect control and ±100 the full control effect
VDR cytotox – cell toxicity, VDR inhibitor hit counter-screen | 840 tested, 18% active | shares compounds with VDR inhibitor | Potency, µM (titrated, usually from 48.3 µM), for the others: at the top dose activity change, negative = cytotoxicity, most hits filed as cytotoxic | cytotoxicity counter-screen, cell viability, qHTS;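 further: plate controls were DMSO for no effect and high-concentration cycloheximide for full effect; nearly all actives have a fitted effect of over 75% in size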
* = called active by the depositor; ? = inconclusive; . = no result shown; [ ] = dose if it differs, or a comment. In the library only some 5.2% were active in any assay of this set; here they are far more common. The call rests on the fitted dose curve; in most records, active means well fitted curve in the direction sought with a large enough effect; inconclusive means small, poorly fitted or top-dose-only effect, or another doubt; inactive means no such curve, though single readings can be large; an effect the other way counts as inactive or inconclusive. Potency means the concentration at half of the fitted maximal effect.

SMILES	VDR inhibitor	PLK1 PBD inh	mIDH1 inhibitor	TrxR1 substrate	Sfp PPTase inh	TrxR1 inh	VDR confirm	VDR FP	VDR bla reporter	VDR cytotox
COc1ccc(-n2c(SCC#N)nc3c(sc(=S)n3-c3ccccc3)c2=O)c(OC)c1	25.1µM*	5.97µM*	4.9%	-9.5%	14.1µM*	-10.5%	8.44*	?	31.2%	2.9%
COc1ccc(C(C)(C)C)cc1NC(=O)COC(=O)C1=NNC(=O)CC1	-24.1%	-1.5%	-7.5%	-1.5%	.	22.6%	.	.	.	.
CCOC(=O)CSC1=NC(=O)/C(=C\c2ccc(Cl)cc2)S1	79.4µM*	0.844µM*	?	-10.1%	?	?	8.44*	75.0%	?	?
CO/N=C\C(=N\Nc1ccc(OC)cc1)C(=O)c1ccccc1	10.0%	4.5%	18.6%	-3.4%	?	-1.3%	.	.	.	.
O=C(CCS(=O)(=O)c1nc(-c2ccc3c(c2)OCO3)cc(C(F)(F)F)n1)Nc1ccc(F)c(Cl)c1	8.91µM*	.	2.6%	57.9%	.	41.9%	7.08*	7.94µM*	23.1µM*	?
CCOc1cc(/C=N/Nc2nnc(C)n2N)ccc1OC(C)=O	-22.1%	4.3%	11.0%	-0.5%[57.1 µM]	?	4.7%[57.1 µM]	.	.	.	.
CCOC(=O)C1(N(CC)CC)Sc2cc(C)ccc2NC1=O (stereo not drawn)	7.7%	-22.5%	5.2%	-1.2%[57.1 µM]	9.6%	16.6%[57.1 µM]	.	.	.	.
COC(=O)c1cc(=O)n(Cc2ccco2)c(=Nc2ccc(F)c(Cl)c2)s1	?	-14.3%	-4.2%	-0.4%[57.1 µM]	?	-9.8%[57.1 µM]	14.1*	12.6µM*	?	3.3%
COc1ccc(NC(=O)CCS(=O)(=O)c2nc(-c3cccs3)cc(C(F)(F)F)n2)cc1OC	44.7µM*	.	14.0%	-5.3%[2.29 µM]	.	25.1µM*	?	25.1µM*	3.8%	8.6%
COCCn1c(=O)c(-c2ccc(F)cc2)nc2cnc(Oc3ccccc3)nc21	3.6%	.	.	.	25.5%	.	.	.	.	.
CN1CCC2(CC1)N=C(c1ccc(F)cc1)C(=S)N2C(=O)c1ccccc1	44.7µM*	?	0.8%	0.5%	50.1µM*	5.01µM*	18.9*	?	0.7%	?
CC(C)(C)C(=O)Nc1ccc2c(c1)C(=O)C(=O)c1ccccc1-2	8.91µM*	.	.	3.16µM*	.	6.31µM*	1.26*	1µM*	4.11µM*	5.97µM*
Cn1c(=O)c2c(SCC(=O)Nc3ccc(F)cc3F)nc(C3CCCC3)nc2n(C)c1=O	-5.7%	.	.	4.3%[57.1 µM]	.	24.7%[57.1 µM]	.	.	.	.
Cc1ccc(S(=O)(=O)NN2C(=O)/C(=C/c3ccc(F)cc3)SC2=S)cc1	-27.4%	?	2.9%	-5.4%[57.1 µM]	5.8%	-3.2%[57.1 µM]	.	.	.	.
S=C(Nc1ccc(Cl)cc1)Nc1cccc2cnccc12	?	-8.8%	15.8%	-8.1%	?	-50.8%	.	.	.	.
COc1cc(-c2cc(C(=O)Nc3cc(S(=O)(=O)N4CCOCC4)ccc3O)c3ccccc3n2)cc(OC)c1OC	?	16.8µM*	-11.0%	-12.3%	.	-4.2%	?	31.6µM*	0.6%	29.1%
Cc1ccccc1CS(=O)(=O)c1nnc([C@H](CC(C)C)NC(=O)OC(C)(C)C)o1	20µM*	8.91µM*	0.2%	9.5%	22.4µM*	3.98µM*	10.6*	7.08µM*	?	?
O=C1SC(SCc2ccccc2)=N/C1=C\c1ccco1	-17.2%	?	-4.8%	-3.8%	-21.0%	?	.	.	.	.
COc1ccc(CN2CC[C@H]3C=CC[C@@H](C(=O)Nc4ccccc4)[C@H]3C2=O)cc1OC	.	.	.	-0.3%	.	2.5%	.	.	.	.
O=C(O)CCNc1ccc(NCCC(=O)O)c2c1C(=O)c1ccccc1C2=O	7.08µM*	?	9.7%	-8.3%[57.1 µM]	-12.8%	-15.4%[57.1 µM]	7.52*	27.6%	1.4%	?
NS(=O)(=O)c1ccc(NC2=CC(=O)C(=O)c3ccccc32)cc1	?	26.7µM*	11.9%	?	-15.6%	?	14.1*	7.94µM*	?	?
CN(C)/C=C(\C#N)C(=O)N/N=C(\CC(=O)C(F)(F)F)c1ccco1	-14.1%	-14.7%	12.9%	1.0%[57.1 µM]	5.4%	12.8%[57.1 µM]	.	.	.	.
Cc1cccc(NCc2nc3ccccc3n2CCOc2ccccc2C)c1	-3.4%	.	6.0%	19.2%	.	9.0%	.	.	.	.
CC[C@H](C)[C@H](NC(=O)[C@H](Cc1ccc(O)cc1)NC(=O)[C@H](Cc1cnc[nH]1)NC(=O)[C@H](CCCNC(=N)N)NC(=O)[C@H](CC(C)C)NC(=O)[C@H](C)NC(=O)[C@H](CO)NC(=O)[C@H](Cc1ccc(O)cc1)NC(=O)[C@H](Cc1ccc(O)cc1)NC(=O)[C@H](CCCNC(=N)N)NC(=O)[C@H](C)NC(=O)[C@H](CCSC)NC(=O)[C@H](CC(=O)O)NC(=O)[C@H](CCC(=O)O)NC(=O)[C@H](C)NC(=O)[C@@H]1CCCN1C(=O)[C@H](C)NC(=O)[C@H](CC(=O)O)NC(=O)[C@H](CCC(=O)O)NC(=O)CNC(=O)[C@@H]1CCCN1C(=O)[C@H](CC(N)=O)NC(=O)[C@H](CC(=O)O)NC(=O)[C@@H]1CCCN1C(=O)[C@H](CCCCN)NC(=O)[C@H](CO)NC(=O)[C@@H]1CCCN1C(=O)[C@@H](N)Cc1ccc(O)cc1)C(=O)N[C@@H](CC(N)=O)C(=O)N[C@@H](CC(C)C)C(=O)N[C@H](C(=O)N[C@H](C(=O)N[C@@H](CCCNC(=N)N)C(=O)N[C@@H](CCC(N)=O)C(=O)N[C@@H](CCCNC(=N)N)C(=O)N[C@@H](Cc1ccc(O)cc1)C(N)=O)[C@@H](C)O)[C@@H](C)CC	-3.3%	.	.	.	-14.4%	.	.	.	.	.
CCCOC(=O)c1c(NC(=O)C2CCCO2)sc(C(=O)OC)c1C (stereo not drawn)	79.4µM*	9.47µM*	4.5%	2.7%[57.1 µM]	6.31µM*	-0.8%[57.1 µM]	23.8*	?	-5.4%	13.2%
SMILES	VDR inhibitor	PLK1 PBD inh	mIDH1 inhibitor	TrxR1 substrate	Sfp PPTase inh	TrxR1 inh	VDR confirm	VDR FP	VDR bla reporter	VDR cytotox
O=[N+]([O-])c1ccc(COP(=O)(O)OCc2ccc([N+](=O)[O-])cc2)cc1	-17.5%	2.3%	-2.0%	4.0%	.	8.0%	.	.	.	.
Cc1cc2nccc(/C=C/c3ccc(N(C)C)cc3)c2cc1C	.	.	.	-11.1%	.	-13.8%	.	.	.	.
COC(=O)[C@@H]1[C@@H](C#N)C2(c3ccccc3-c3ccccc32)N(c2ccc(Cl)cc2)N1C#N	25.1µM*	?	-30.0%	-3.5%	?	7.94µM*	23.8*	?	?	?
Cc1ccc(C(=O)N2NC(c3ccccc3F)C3C(=O)N(c4cccc(C)c4)C(=O)C32)cc1 (stereo not drawn)	-20.8%	-13.4%	-1.2%	-5.0%	10.8%	18.9%	.	.	.	.
Cc1[nH]n(-c2ncc(-c3ccccc3)s2)c(=O)c1C(c1ccc(Br)cc1)C(C#N)C#N (stereo not drawn)	35.5µM*	2.67µM*	?	-6.0%	56.2µM*	31.6µM*	7.52*	?	?	-17.5%
COc1ccc(/C=C/C(=O)c2ccccn2)cc1	39.8µM*	-11.7%	-5.1%	-8.4%	28.2µM*	?	33.6*	?	33.8%	-14.4%
CS(=O)(=O)Nc1ccc(C2=NN(C(=O)c3ccco3)C(c3ccco3)C2)cc1 (stereo not drawn)	4.2%	-11.0%	-1.1%	-5.0%	6.8%	-25.2%	.	.	.	.
Cc1cccc(C(=O)NN2C(=O)C3C(c4ccccc4)C=CC(c4ccccc4)C3C2=O)c1 (stereo not drawn)	1.3%	-8.4%	-3.9%	14.5%[57.1 µM]	40.3%	0.3%[57.1 µM]	.	.	.	.

Screening data: PubChem, National Center for Advancing Translational Sciences (NCATS)
